Screening data from PubChem BioAssay.
DT40 TDP1 CPT: qHTS for Inhibitors of human tyrosyl-DNA phosphodiesterase 1 (TDP1): qHTS in cells in presence of CPT; 420,000 tested, 12% active; chicken DT40 Tdp1-/-;hTDP1 cells + 20 nM CPT, ATP luminescence, 48 h; Potency, µM (titrated, usually from 46.2 µM), for inactives: top-dose activity change, negative = growth inhibition, actives largely listed as inhibitors; AID 686979, 2013; note: potency is the fitted concentration of half-maximal effect; % is set by controls: 0 for no effect and ±100 for the full control effect; nearly all actives have a fitted effect of over 55% in size
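Cell growth measured by CellTiter-Glo luminescence after a minimum 48 h, 37 C compound exposure with 20 nM CPT in Tdp1-knockout DT40 cells stably expressing hTDP1, seeded 400/well; qHTS titration format.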
IL1B secr inh: qHTS for Inhibitors of Inflammasome Signaling: IL-1-beta AlphaLISA Primary Screen; 360,000 tested, 4.7% active; activity change, % at 57.5 µM; AID 743279, 2014; THP-1 LPS/ATP IL-1B secretion, AlphaLISA, 16 h; hits give low values; in the data active = activity change below about -50%; inconclusive = mostly about -30% to -49%; note: % is set by controls: 0 for no effect and ±100 for the full control effect
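THP-1 cells pretreated 1 hr with compounds (up to 57.5 uM final), then stimulated with LPS (250 ng/mL final) plus ATP (1.25 mM final); secreted IL-1B measured by AlphaLISA after 16 hr, decreased signal indicating inhibition.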
DT40 TDP1 no CPT: qHTS for Inhibitors of human tyrosyl-DNA phosphodiesterase 1 (TDP1): qHTS in cells in absence of CPT. 420,000 tested, 15% active. DT40 Tdp1-/- hTDP1 cells, no CPT, ATP luminescence, 48 h. Potency, µM (doses to about 46.2 µM), for inactives: at the highest dose activity change, negative = growth inhibition, most hits filed as inhibitors; note: potency is the fitted concentration of half-maximal effect; % is set by controls: 0 for no effect and ±100 for the full control effect; nearly all actives have a fitted effect of over 55% in size
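Readout: luminescence from CellTiter-Glo after 30 min in the dark at RT. Cells: DT40 Tdp1-/- with stable hTDP1, 400/well. Exposure: compounds alone, ≥48 hr, 37 °C.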
SW480 rereplic: A quantitative high throughput screen for small molecules that induce DNA re-replication in SW480 colon adenocarcinoma cells; 340,000 tested, 1.8% active; Potency, µM (titrated, usually from 46.1 µM), inactives show at the highest dose re-replication activation, usual class: activators; SW480 DNA re-replication, Hoechst DNA content imaging, 48 h; note: potency is the fitted concentration of half-maximal effect; % of control where 0% means no effect; nearly all actives have a fitted effect of over 55% in size
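Quantitative HTS format with DMSO vehicle controls; 48 hr drug incubation at 37 C, then 40 min Hoechst staining and scanning imager measurement at 405 nm excitation.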
Chronic BCR inh: qHTS Assay to Find Inhibitors of Chronic Active B-Cell Receptor Signaling; ABC-DLBCL IkBa-CBG/CBR reporter, luminescence ratio, 4 h; Potency, µM (series often up to 46.1 µM), without a hit: at the highest dose activity change, negative = inhibition, actives largely listed as inhibitors; 340,000 tested, 0.05% active; AID 493014, 2011; active = well fitted inhibition curve with a large enough effect in the signal ratio, with a control signal flat, not every such curve was filed as active; inconclusive = small, poorly fitted or top-dose-only effect, or effect the other way, or a change in a side signal; the % refers to the signal ratio;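 note: potency is the fitted concentration of half-maximal effect; plate controls were basal doxycycline-induced cells for no effect and cells given 10 µM MG132 for full effect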
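Doxycycline induced both beetle luciferases in TMD8 lymphoma cells; IKK-driven degradation limits the IkappaBalpha-fused green signal, while red luminescence normalises for cell number and nonspecific effects. Compounds tested up to 46 uM, 4 hrs.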
MCF10A rerep: A quantitative high throughput screen for small molecules that induce DNA re-replication in MCF 10a normal breast cells; Potency, µM (titrated, usually from 46.1 µM), inactives show at the highest dose activity, positive = re-replication, hits mostly activators; 350,000 tested, 2.9% active; MCF 10A DNA re-replication, Hoechst nuclear intensity, 48 h; note: potency is the fitted concentration of half-maximal effect; % of control where 0% means no effect; nearly all actives have a fitted effect of over 50% in size
* hit, by the source's call; ? = inconclusive; / = no result shown; [ ] = remark or other dose. Compounds with a hit are over-represented: about 19% of the library has one in this group of screens. Unless noted, calls come from the whole dose curve; as a rule, active = well fitted curve in the direction sought with a large enough effect; inconclusive = small, poorly fitted or top-dose-only effect, or another doubt; inactive = no such curve, though single readings can be large; an effect the other way counts as inactive or inconclusive.

SMILES	DT40 TDP1 CPT	IL1B secr inh	DT40 TDP1 no CPT	SW480 rereplic	Chronic BCR inh	MCF10A rerep
CSc1cccc(NC(=O)c2nnn(CC(=O)Nc3cc(C)cc(C)c3)c2N)c1	?	4.0	6.51µM*	10.8%	4.3%	0.6%
COc1cccc(C=NNC(=O)C(C)SC(C)C(=O)NN=Cc2cccc(OC)c2)c1 (centres undefined)	-1.7%	13.4	?	14.9%	/	-23.7%
CCc1ccc(NC(=O)C(=O)NCC(c2cccnc2)N2CCN(c3ccc(F)cc3)CC2)cc1 (centres undefined)	?	/	3.66µM*	/	/	/
Cn1cc(S(=O)(=O)N2CCCC2)cc1C(=O)NCc1ccccc1Cl	16.4µM*	0.2	-16.0%	3.7%	1.8%	5.8%
Cc1nc2c(C(=O)NCc3ccccc3)cnn2c(C)c1Cc1ccc(F)cc1	7.31µM*	/	8.2µM*	/	8.7%	/
Cc1csc(NC(=O)CSc2nc3[nH]ncc3c(=O)[nH]2)n1	?	3.7	29.1µM*	-11.4%	?	-8.5%
Cc1cccc(C(=O)NCc2ccco2)c1	?	11.8	-7.2%	-5.0%	0.3%	-17.7%
NC(N)=Nc1nc2ccc(Cl)cc2c(=O)[nH]1	?	1.0	13µM*	0.0%	1.7%	3.6%
O=Cc1cccc(Oc2ccc([N+](=O)[O-])cc2[N+](=O)[O-])c1	?	62.3	7.31µM*	13.3%	?	?
O=C(Nc1nccs1)c1c(O)c2c([nH]c1=O)CCCC2	0.6%	34.5	-3.7%	-3.1%	9.0%	-0.1%
COCc1cc(C)n(CC(=O)Nc2ccc3c(c2)OCO3)c(=O)c1C#N	1.4%	13.7	?	3.1%	2.2%	?
CSc1ccc(Cl)c(C(=O)NNC(=O)c2csc(N3CCOCC3)n2)c1	-1.1%	-12.7	-21.9%	-57.9%	?	-2.5%
CCN(CC)C(=O)c1sc2nc(-c3ccccn3)[nH]c(=O)c2c1C	23.1µM*	1.1	11.6µM*	89.5%	/	-2.1%
O=C(O)/C=C\C(=O)Nc1ccc(N2CCN(c3ccc(Cl)cc3)CC2)cc1	29.3%	-24.8	-12.6%	-0.6%	?	-1.7%
COc1ccc(NC(=O)Cn2c(=O)n(-c3ccc(CC(=O)NCC4CCCO4)cc3)c(=O)c3ccccc32)c(OC)c1 (centres undefined)	4.6%	/	1.1%	/	/	/
CCOc1ccccc1CN1CCC(CO)(CCOc2ccccc2)CC1	4.7%	-73.3*	-1.9%	-3.1%	?	-7.2%
Cc1ccccc1Cn1cc(CCC(=O)NC(C)c2ccccc2)c2ccccc21 (centres undefined)	13µM*	/	23.1µM*	/	/	/
CCc1cccc(NC(=O)CSc2nc(C)cs2)c1	-2.0%	31.8	-18.3%	/	/	/
O=C(CSc1nnc2c(n1)[nH]c1ccccc12)Nc1cccc(S(=O)(=O)N2CCOCC2)c1	14.6µM*	0.0	?	1.1%	?	18.0%
O=C(/C=C/c1ccco1)Nc1ccc(-c2nc3ccccc3[nH]2)cc1	-0.6%	-11.3	?	?	8.0%	2.59µM*
O=C(NCc1ccc(F)cc1)c1ccc(NC(=O)N2CC3CCCN3c3ccccc32)cc1 (centres undefined)	16.4µM*	/	11.6µM*	/	/	/
O=C(C1CCC(Cn2c(=O)c3sccc3n(Cc3cccc(F)c3)c2=O)CC1)N1CCOCC1 (centres undefined)	?	/	16.4µM*	/	/	/
CCOC(=O)c1cnc2ccc(C)cc2c1NCCc1ccc(OC)c(OC)c1	14.6µM*	/	14.6µM*	/	/	/
CC(=O)N1CCOc2cc(S(=O)(=O)Nc3c(C)cccc3C(C)C)c(Cl)cc21	?	/	?	/	-11.0%	/
Cc1ccc(C)c(NC(=O)CN2C(=O)C3CC=CCC3C2=O)c1 (centres undefined)	0.1%	-16.6	-13.4%	/	/	/
SMILES	DT40 TDP1 CPT	IL1B secr inh	DT40 TDP1 no CPT	SW480 rereplic	Chronic BCR inh	MCF10A rerep
COc1ccc(C2Nc3ccccc3C(=O)N2Cc2ccco2)cc1COc1ccc(F)cc1 (centres undefined)	?	-20.1	?	?	-12.0%	?
Cc1ccc(OC/C(=N\O)C(C)(C)C)c([N+](=O)[O-])c1	-6.4%	-82.3*	-26.3%	-111.4%	?	6.0%
Cc1cccc(NC(=O)CSc2nc3n[nH]c(C)c3c(=N)n2-c2cccc(Cl)c2)c1	18.4µM*	/	14.6µM*	/	?	/
CNC(=O)c1cc(Nc2nnc(C)c3ccccc23)ccc1OC	7.4%	81.3	-18.8%	-2.8%	?	6.9%
CO[C@H]1[C@H](NC(=O)c2ccco2)c2ccccc2C12CCN(Cc1cc(Cl)ccc1O)CC2	-0.5%[9.04 µM]	/	23.1µM*	/	/	/
CC(C)CNc1ncnc2c1ncn2[C@H]1CN(C2CCCC2)C[C@@H](CO)O1	-23.2%	13.3	?	/	/	/
S=c1nccc(-c2ccc(Cl)cc2)[nH]1	?	-7.3	20.6µM*	-6.2%	6.2%	-0.2%
COc1cc(NC(=O)CN2C(=O)NC(C)(c3ccccc3)C2=O)c(C)cc1[N+](=O)[O-] (centres undefined)	14.5%	17.9	-10.4%	-3.0%	-0.2%	17.1%
O=C(c1cccc(C(F)(F)F)c1)N1CCC2(CC1)NCCc1[nH]cnc12	3.8%	-7.2	1.5%	-21.8%	-0.3%	6.0%
C[C@@H]1CN([C@H](C)CO)C(=O)Cc2cc(NC(=O)Nc3ccccc3)ccc2O[C@@H]1CN(C)C(=O)Nc1ccc2c(c1)OCO2	0.7%	-21.0	-4.3%	-1.7%	?	2.5%
Fc1ccc(NC(=S)Nc2ccccc2OC(F)F)cc1Cl	?	?	?	/	24.4%	?
CCCCn1c(N)c(N(CCOC)C(=O)c2c(CC)noc2C)c(=O)[nH]c1=O	3.7%	-1.2	-17.5%	-1.9%	1.2%	7.5%
CCC1(c2ccc(Cl)cc2)NC(=O)N(CC(=O)NC2CCCCCC2)C1=O (centres undefined)	?	-29.6	23.1µM*	-3.8%	-13.3%	9.8%
CC(C)[C@H](NS(=O)(=O)c1cccc(Cl)c1)C(=O)OCC(=O)NC(=O)CN1CCCC1=O	10.1%	20.4	-0.1%	-0.5%	0.4%	-2.7%
CCOc1cc(C2C(C(=O)OC)=C(C)NC3=C2C(=O)c2ccccc23)c(Br)cc1O (centres undefined)	?	/	18.4µM*	/	?	/
